Results reported in PubChem BioAssay (NCI).
About 83,000 compounds went through this panel and 20% of them were active in at least one assay; those are over-represented in the sample as a whole.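 Single-concentration screen, 48 h exposure, 96-well plates. Endpoint: percent growth. Below 10 = active.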 Active and inactive are the calls of the source.

The molecules below were run on NCI-H226 lung (assay: NCI-60 one-dose screen, 48 h (100 = growth as untreated, 0 = no growth, -100 = all killed)). Conditions: 10 µM unless noted.
Method: Growth inhibition of the NCI-H226 human Non-Small Cell Lung tumor cell line is measured as a screen for anti-cancer activity. Cells are grown in 96 well plates and exposed to the test compound for 48 hours. Compounds are tested at a single concentration, which is 10^-5 M for most compounds. The reported endpoint is percent growth (GI% or GIPRCNT), where numbers from 0 - 100% represent growth inhibition, and numbers from -100% - 0 represent cell death. For example, a value of 40 represents 60% growth inhibition. A value of 0 means no net growth occurred over the course of the experiment. A value of -40 indicates 40% of cells at the beginning of the experiment died by the end of the experiment. A value of -100 means all cells are dead at the end of the experiment.
NCI-60 Human Tumor Cell Lines Screen was performed using the standard one-dose NCI protocol, which is described in more detail at https://dtp.cancer.gov/discovery_development/nci-60/default.htm.
Compounds with GIPRCNT values below 10 were considered active. Activity score was based on GIPRCNT using the following formula: […]
Score is 0 for GIPRCNT values of 100 or above, 50 for GIPRCNT values of 0, and 100 for GIPRCNT values of -100.

**Q.** Which growth does the source give for `O=C1C(=O)/C(=C/c2ccccc2)CCCCCC/C1=C/c1ccccc1` here?
**A.** 101% (inactive)

**Q.** How did the growth turn out when `N#Cc1ncc(-c2ccc(C(F)(F)F)cc2)c(NC2CCCCCC2)n1` was run?
**A.** 35.1% (inactive)

**Q.** Which growth does the source give for `O=[N+]([O-])c1ccc2[nH]cc(-c3c4ccccc4cc4[nH]c5ccc([N+](=O)[O-])cc5c34)c2c1` here?
**A.** 39.5% (inactive)

**Q.** For `COc1c(O)cc2c(c1CC=C(C)C)OC(=O)c1c(cc(O)c(CC=C(C)C)c1O)O2`, which growth is on record?
**A.** 88.1% (inactive)

**Q.** `CN(C)CCCNc1nn2c(=O)c3ccccc3nc2c2ccccc12` was tested. Which growth did it give?
**A.** 53.4% (inactive)

**Q.** `CC1CN(/N=C/c2ccc([N+](=O)[O-])o2)C(=N)O1` (stereo not given) was tested. Which growth did it give?
**A.** 96.3% (inactive)

**Q.** Which growth does the source give for `Oc1ccccc1/C=N/N1CCCCCC1` here?
**A.** 91.5% (inactive)

**Q.** `C#C[C@]1(O)CCC2C3CCc4cc(O)ccc4C3CC[C@@]21C` (stereo not given in full) was tested. Which growth did it give?
**A.** 81.3% (inactive)

**Q.** How did the growth turn out when `O=c1[nH]cc(Nc2cc(Cl)c3nonc3c2[N+](=O)[O-])c(=O)[nH]1` was run?
**A.** 92.3% (inactive)

**Q.** Which growth does the source give for `CNCCCn1c2c(c3ccc(F)cc3c1=O)C(=O)c1cc(OC)cnc1-2` here?
**A.** -61.2% (active)

**Q.** How did the growth turn out when `COc1ccc(-n2cnc3cc(C(=O)N4CCCCC4)ccc32)cc1` was run?
**A.** 95.3% (inactive)

**Q.** For `OC(c1ccccc1)C(NCc1ccccc1)c1ccccc1` (stereo not given), which growth is on record?
**A.** 97.7% (inactive)

**Q.** Which growth does the source give for `COc1cc(-c2nnc(-c3nc(-c4cc(OC)c(OC)c(OC)c4)n4ccccc34)o2)ccc1N` here?
**A.** 83% (inactive)

**Q.** Which growth does the source give for `Cc1ccc(-c2c3c(N)c4c(nc3nc3c2c(C)nn3-c2ccccc2)CCC4)cc1` here?
**A.** 92.6% (inactive)

**Q.** `CCSc1nc(Nc2ccc(S(=O)(=O)Nc3ccon3)cc2)c(C#N)c(-c2cccc(Br)c2)n1` was tested. Which growth did it give?
**A.** 77.2% (inactive)

**Q.** With `O=C(Oc1cccc2ccccc12)c1ccccc1C(=O)c1ccccc1` as the molecule, how does the growth read?
**A.** 105% (inactive)

**Q.** Which growth does the source give for `COc1ccc(-c2nc3sc4c(c3c(=O)[nH]2)CCCCCC4)cc1` here?
**A.** 86.5% (inactive)

**Q.** Which growth does the source give for `COc1ccc(Cl)cc1Nc1nc(C(F)(F)F)ccc1C(=O)N/N=C/c1c(Cl)cccc1Cl` here?
**A.** 59.6% (inactive)

**Q.** Which growth does the source give for `Nc1ccccc1C#Cc1ccccc1C#Cc1ccc(OCCCCCCOc2ccc(C#Cc3ccccc3C#Cc3ccccc3N)cc2)cc1` here?
**A.** 99.6% (inactive)

**Q.** `COc1ccc(/C=C2/SC(=Nc3c(C)nn(-c4ccccc4)c3N)NC2=O)cc1` was tested. Which growth did it give?
**A.** 51.1% (inactive)

**Q.** `Nc1nc(NC2CC2)c2ncn(C3C=CC(CO)C3)c2n1` (stereo not given) was tested. Which growth did it give?
**A.** 91.4% (inactive)

**Q.** With `COC(=O)N/N=C/c1coc2ccc(Cl)cc2c1=O` as the molecule, how does the growth read?
**A.** 84.7% (inactive)

**Q.** How did the growth turn out when `COc1ccc(N2CCN(CC(=O)N3CCN(c4nnc(-c5ccc(Cl)cc5)c(-c5ccc(Cl)cc5)n4)CC3)CC2)cc1` was run?
**A.** 57.9% (inactive)

**Q.** With `CCN1CC2=C(Nc3nc(SC)[nH]c(=O)c3C2c2cc(OC)c(OC)c(OC)c2)/C(=C/c2cc(OC)c(OC)c(OC)c2)C1` (stereo not given) as the molecule, how does the growth read?
**A.** 98.5% (inactive)

**Q.** How did the growth turn out when `C(=C1c2ccccc2-c2ccccc21)c1ccccn1` was run?
**A.** 99.6% (inactive)

**Q.** `N=C1c2nc3n(c2C(=O)c2nc4n(c21)CCCCC4)CCCCC3` was tested. Which growth did it give?
**A.** 98.3% (inactive)

**Q.** Which growth does the source give for `O=C1c2cccc3c([N+](=O)[O-])ccc(c23)C(=O)N1CCCCl` here?
**A.** -54.1% [100 µM] (active)

**Q.** With `Cc1[nH]cnc1/C=C1\SC(N2CCCCC2)=NC1=O` as the molecule, how does the growth read?
**A.** 96.2% (inactive)

**Q.** For `Cc1ccc(-c2c3c(N)nc(-c4ccncc4)nc3nc3c2c(C)nn3-c2ccccc2)cc1`, which growth is on record?
**A.** 44.9% (inactive)

**Q.** How did the growth turn out when `CC(C)Sc1nc(-c2ccc(Br)cc2)c(C#N)c(N2CCCCC2)n1` was run?
**A.** 100% (inactive)

**Q.** How did the growth turn out when `COc1cccc(C=Nc2cc(C(C)C)c(O)cc2C)c1O` was run?
**A.** 93% (inactive)

**Q.** `Cc1cc(=O)[nH]c(/C(=N/Nc2ccccc2)C(=O)c2ccc(Cl)cc2)n1` was tested. Which growth did it give?
**A.** 109% (inactive)

**Q.** For `Cc1csc(C#Cc2cncc(O)c2)n1`, which growth is on record?
**A.** 109% (inactive)

**Q.** `O=C(Oc1ccccc1)C(Br)C(Br)c1ccccc1` (stereo not given) was tested. Which growth did it give?
**A.** 107% (inactive)

**Q.** With `NS(=O)(=O)c1cc2c(cc1Cl)NC=NS2(=O)=O` as the molecule, how does the growth read?
**A.** 99% (inactive)

**Q.** With `Cc1ccc(-c2csc(N)n2)cc1` as the molecule, how does the growth read?
**A.** 97.4% (inactive)

**Q.** For `Cc1cnc2nc(-c3ccc(N(C)C)cc3)cn2c1`, which growth is on record?
**A.** 102% (inactive)

**Q.** `O=CNc1ccc2c(c1)Cc1cc([N+](=O)[O-])ccc1-2` was tested. Which growth did it give?
**A.** 66.5% (inactive)

**Q.** `O=C(Nc1nc(-c2ccc(Cl)cc2)cs1)c1cc(-c2ccc(Br)cc2)nc2ccc(Cl)cc12` was tested. Which growth did it give?
**A.** 71.2% (inactive)

**Q.** With `CNc1nc(NC2CCCC2)nc(Sc2ccc(OC)cc2)n1` as the molecule, how does the growth read?
**A.** 46.4% [100 µM] (inactive)
